# A selection: hits, their analogues and other compounds. The true share with any hit is near 8%.
# KB-V1 MDR tox: kills drug-selected multidrug resistant KB-V1 cells | KB-V1 MDR cells viability, CellTiter-Glo, 72 h | Potency, µM (top dose mostly 46.1 µM), usual class: cytotoxic | hit rate 3.4% among 400,000 | AID 1347076; further: on the % scale 0 is the no-effect control and ±100 the full control effect; nearly all actives have a fitted effect of over 60% in size
#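 KB-V1 cells (P-gp-expressing MDR subline of KB-3-1) in phenol-red-free DMEM with 10% FBS were exposed to library compounds over a concentration series for 72 h at 37 degrees C. Viability read by CellTiter-Glo luminescence; concentration-effect curves fitted after normalization.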
# SW480 rerep: induces DNA re-replication in SW480 colon adenocarcinoma cells; hit rate 1.8% among 340,000; AID 624297; SW480 DNA re-replication, Hoechst DNA content imaging, 48 h; Potency, µM (highest dose often 46.1 µM), inactives show at the highest dose re-replication activation, hits mostly activators; further: % of control where 0% means no effect; nearly all actives have a fitted effect of over 55% in size
#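 Image-based read-out: total Hoechst fluorescence of nuclei (405 nm excitation, 500-530 nm emission), with hits raising the fraction of high-intensity nuclei. SW480 colon cells incubated 48 hr with compounds at 37 C.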
# MCF10A rerep: DNA re-replication induction in MCF 10a cells | MCF 10A DNA re-replication, Hoechst nuclear intensity, 48 h | Potency, µM (highest dose often 46.1 µM), inactives show at the top dose activity, positive = re-replication, most hits filed as activators | hit rate 2.9% among 350,000 | AID 624296; further: % of control where 0% means no effect; nearly all actives have a fitted effect of over 50% in size
# HT1080-NT tox: kills 2HG-producing HT-1080-NT fibrosarcoma cells. Potency, µM (series often up to 46.1 µM), for the others: at the top dose activity, negative = less viability, most hits filed as cytotoxic. HT-1080-NT fibrosarcoma viability, CellTiter-Glo ATP luminescence, 48 h. hit rate 1.6% among 360,000;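 further: NT is the 2HG producing partner of a matched IDH1 knockdown line; 0% = DMSO-treated cells and -100% = media-only wells without cells; nearly all actives have a fitted effect of over 55% in size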
#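 Luminescent CellTiter-Glo readout after 48 hours of compound exposure at 37 degrees C defined viability of HT-1080-NT cells. Activity was normalized to DMSO wells and cell-free media wells; concentration-response curves were fitted and assigned curve classes.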
# HT1080 IDH1KD tx: HT-1080 IDH1 knockdown cell toxicity (counter line). HT-1080 IDH1 knockdown viability, ATP luminescence, 48 h. Potency, µM (doses to about 46.1 µM), inactives show top-dose activity, negative = toxicity, usual class: cytotoxic. hit rate 2% among 360,000;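 further: 0% = DMSO wells and -100% = cell-free medium wells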
#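 % activity derives from luminescence (CellTiter-Glo), normalised to DMSO and no-cell wells. HT-1080-IDH1KD cells, 750/well, had 48 h compound exposure at 37 °C.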
# KB-3-1 tox: kills parental KB-3-1 adenocarcinoma cells | AID 1347075 | hit rate 1.4% among 400,000 | Potency, µM (doses to about 46.1 µM), usual class: cytotoxic | KB-3-1 viability, CellTiter-Glo ATP luminescence, 72 h; further: on the % scale 0 is the no-effect control and ±100 the full control effect; nearly all actives have a fitted effect of over 60% in size
#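 Viability of parental KB-3-1 cells, measured by CellTiter-Glo luminescence, followed a 72 h incubation at 37 °C with pinned compounds in phenol-red-free DMEM containing 10% FBS.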
# Starred values were filed as active, the others as inactive; i = inactive; ? = inconclusive; nt = no result given; [ ] = another dose, or the depositor's remark. The call rests on the fitted dose curve; in most records, active means well fitted curve in the direction sought with a large enough effect; inconclusive means small, poorly fitted or top-dose-only effect, or another doubt; inactive means no such curve, though single readings can be large; an effect the other way counts as inactive or inconclusive. Potency means the concentration at half of the fitted maximal effect.
SMILES,KB-V1 MDR tox,SW480 rerep,MCF10A rerep,HT1080-NT tox,HT1080 IDH1KD tx,KB-3-1 tox
CC(=O)Nc1cccc(-c2ccnc3c2CC(C(=O)Nc2ccc4c(c2)OCO4)O3)c1 (stereo not drawn),i,nt,nt,?,2.31µM*,5.17µM*
CCOC(=O)c1ccc(NC(=O)COc2ccccc2OC)cc1,i,-0.7%,-2.8%,13.2%,22.3%,i
CCN1CCN(CCNC(=O)c2ccc(/C=C3/Sc4ccccc4N(Cc4ccccc4C)C3=O)cc2)CC1,i,7.31µM*,18.4µM*,14.6µM*,20.6µM*,?
O=C(Nc1ccc(Cl)c(C(F)(F)F)c1)C(Cc1ccccc1)NS(=O)(=O)c1ccc(Br)s1 (stereo not drawn),i,nt,nt,nt,nt,i
Cc1ccc2ncc(C(=O)Nc3ccc(F)cc3F)c(=O)n2c1,i,nt,nt,nt,nt,i
COc1ccccc1N1CCN(C(=O)c2cc(-c3ccccc3)on2)CC1,?,-5.5%,?,-8.6%,-11.8%,i
NNC(=O)c1nn(-c2ccc(Cl)cc2)cc1O,?,20.6µM*,7.4%,?,-29.3%,?
Cc1ccc(S(=O)(=O)CC2CSc3nc4ccccc4n32)cc1 (stereo not drawn),0.517µM*,-8.6%,0.2%,-6.6%,?,0.731µM*
N#C/C(=C/c1ccc(-c2ccc(S(N)(=O)=O)cc2)o1)c1nc2ccccc2s1,i,10.3µM*,3.66µM*,?,?,i
Cc1nc2c(C(=O)N(C)Cc3ccccc3)c[nH]n2c(=O)c1Cc1ccc(Cl)cc1,i,nt,nt,nt,nt,?
O=C(c1cccc(S(=O)(=O)N2CCc3ccccc32)c1)N1CCN(c2ccccn2)CC1,?,16.9%,17.2%,?,9.2µM*,6.51µM*
CCOC(=O)CC(NC(=O)CCc1c(C)nc2c(c1C)c(=O)n(C)c(=O)n2C)c1ccc(OCC)c(OC)c1 (stereo not drawn),i,nt,nt,nt,nt,?
N#Cc1c2c(c(Cl)n3c1nc1ccccc13)CCCC2,i,nt,nt,nt,nt,i
COc1cccc(CNc2nc3cc(-c4cccc(C(F)(F)F)c4)sc3c(=O)n2C)c1OC,i,nt,nt,-0.4%,1.4%,i
COCCNC(=O)c1sc2nc(-c3ccccc3)cn2c1C,13µM*,-8.4%,-10.6%,11.4%,16.2%,i
CC(=O)Nc1ccc2c(c1)C(=O)c1ccccc1C2=O,i,7.3%,20.4%,-5.8%,-3.1%,i
CCn1cc(C(=O)NCCCO)c(=O)c2cc(F)c(N3CCN(C)CC3)cc21,i,7.6%,3.8%,10.8%,6.1%,i
Cc1ccc(-c2cn3cccnc3n2)cc1NC(=O)c1c(-c2ccccc2Cl)noc1C,4.61µM*,?,?,-27.0%,-29.9%,11.6µM*
CCCCNc1nc2c(S(=O)(=O)c3ccc(C)cc3)nnn2c2ccsc12,i,nt,nt,nt,nt,i
Cc1cccc(C=Nc2ccccc2C(N)=O)c1,6.51µM*,5.8µM*,3.66µM*,10µM*,7.08µM*,23.1µM*
CN(Cc1ccccc1)C(=O)c1ccc(CSc2nc3cccnc3n2Cc2ccccc2F)cc1,i,nt,nt,nt,nt,i
Cc1ccc(S(=O)(=O)N2CCC3(CC2)OCCN3S(=O)(=O)c2cccs2)cc1,i,?,?,?,-19.3%,i
CCOc1ccc2c(c1)c(=O)c(S(=O)(=O)c1ccc(CC)cc1)cn2Cc1cccc(Cl)c1,i,nt,nt,nt,nt,i
CN1CCN(CCOC2Cc3ccccc3Sc3ccc(Cl)cc32)CC1 (stereo not drawn),23.1µM*,-7.5%,23.1µM*,-5.9%,-3.7%,?
C(=C\c1ccccc1)/CSc1nnc(-c2ccccc2)n1Cc1ccco1,18.4µM*,23.1µM*,5.17µM*,7.08µM*,7.08µM*,i
SMILES,KB-V1 MDR tox,SW480 rerep,MCF10A rerep,HT1080-NT tox,HT1080 IDH1KD tx,KB-3-1 tox
Cc1ccc(CSc2ccc3nnc(CCNS(=O)(=O)c4ccc(C)cc4)n3n2)cc1,i,nt,nt,nt,nt,i
C(=C\c1cccs1)/c1ccccn1,i,nt,nt,nt,nt,?
COc1ccc(NC(=O)c2ccco2)cc1NC(=O)c1cccs1,8.2µM*,-6.1%,5.3%,2.7%,3.5%,i
COc1cc(/C=C/c2ccc3c(Br)cc(Br)c(O)c3n2)ccc1O,i,?,13µM*,?,?,?
Cn1c(=O)[nH]c(=O)c2c1nc(Br)n2CCCSc1nc2ccccc2o1,?,7.31µM*,13µM*,?,?,?
CCS(=O)(=O)N1Cc2ccccc2CC1C(=O)Nc1nc2ccc(C)cc2s1 (stereo not drawn),7.31µM*,-215.4%,9.3%,?,-18.2%,?
C=C1C=C(C(F)F)n2ncc(C(=O)N3CCc4ccccc4C3)c2N1,i,nt,nt,nt,nt,?
O=C(CCC1CCCCC1=O)c1ccccc1 (stereo not drawn),i,2.1%,1.4%,8.4%,15.0%,i
N#C/C(=C/c1ccc(-c2ccc(S(N)(=O)=O)cc2)o1)C(=O)Nc1ccccc1,i,-1.0%,27.5%,-14.4%,-21.7%,i
CCc1noc(C)c1C(=O)Nc1nc2ccc(S(C)(=O)=O)cc2s1,i,-4.1%,-2.6%,-4.8%,0.7%,i
CCCN(Cc1cc2cc(C)ccc2[nH]c1=O)C(=O)c1cccc(OC)c1,7.31µM*,17.8%,14.4%,-13.4%,-14.4%,16.4µM*
COc1ccc(-n2c(CCc3ccccc3)nnc2SCC(=O)NCc2ccccc2)cc1,i,-0.3%,12.3%,-1.4%,-6.9%,i
Cc1ccc(/C=C/C(=O)N2CC(C)CC(C)C2)o1 (stereo not drawn),i,16.4µM*,23.1µM*,?,?,i
CC(C)(C)c1ccc(Oc2ccc(NC(=O)CCC(=O)OCC(=O)c3ccccc3)cc2)cc1,i,nt,nt,nt,nt,i
O=C(Cn1nnc2ccccc21)NCc1ccccc1,i,-1.7%,-7.0%,-0.3%,-0.8%,i
COc1ccc(N=c2cc(-c3ccc(O)cc3)oc3ccccc23)cc1,?,0.0%,?,14.6µM*,16.4µM*,?
COc1ccc(C(=O)N2CCc3cc(OC)c(OC)cc3C2COc2ccc3c(C)cc(=O)oc3c2)c(OC)c1 (stereo not drawn),i,nt,nt,nt,nt,?
CC1(C)CC(=O)C2=C(C1)OC(N)=C(C#N)C21C(=O)N2CCCc3cccc1c32 (stereo not drawn),i,-1.8%,4.4%,12.1%,0.0%,i
Cc1cccc(-n2c(=O)c(C#N)cc3c(=O)n4ccccc4nc32)c1,i,16.4µM*,?,7.6%,12.4%,i
